Results on 9 compounds are retold here after PubChem BioAssay (NCATS).

In assay [1] the target is Cytochrome P450 2D6 (Homo sapiens) (UniProt P10635). In words: Cytochrome P450 family 2 subfamily D member 6 (CYP2D6) small molecule antagonists: luciferase biochemical (cell-free) qHTS assay (AID 1645840; active = well fitted curve in the direction sought with a large enough effect in the repeat runs; an effect the other way counts as inactive or inconclusive; note: nearly all actives have a fitted effect of over 55% in size; note: potency is the fitted concentration of half-maximal effect; for activity change, negative = inhibition: % is set by controls: 0 for no effect and ±100 for the full control effect). A digest of the protocol:
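P450-Glo CYP2D6 system: proluciferin substrate converted by enzyme to luciferin, read by luminescence proportional to activity. Enzyme-substrate mix with compound 10 min at room temperature, then NADPH regeneration 1 h before detection reagent.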

In assay [2] the target is Cytochrome P450 2C9 (Homo sapiens) (UniProt P11712). As to the kind of experiment: Cytochrome P450 family 2 subfamily C member 9 (CYP2C9) small molecule antagonists: luciferase biochemical (cell-free) qHTS assay (AID 1645842; active = well fitted curve in the direction sought with a large enough effect in the repeat runs; an effect the other way counts as inactive or inconclusive; note: nearly all actives have a fitted effect of over 55% in size; note: potency is the fitted concentration of half-maximal effect; for activity change, negative = inhibition: % is set by controls: 0 for no effect and ±100 for the full control effect). In outline: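 P450-Glo CYP2C9 system: proluciferin substrate with enzyme in mix containing 0.4% BSA, 10 min at room temperature, then NADPH regeneration solution added and incubated 1 h at 37C. Detection reagent stopped reaction; luminescence read after 20 min as RLU.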
On the technique in general: In qHTS, concentration-response curves come from the screen itself.

The nature of assay [3]: Cytotoxicity counterscreen for inhibitors of SARS-CoV-2 cell entry (AID 1645845; calls by dose curve; note: % is set by controls: 0 for no effect and ±100 for the full control effect; nearly all actives have a fitted effect of over 50% in size). In outline: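 Counterscreen run in the same HEK293-ACE2 line as the pseudotyped-particle entry assay, without particles. Viability after 48 h at 37 C was read as ATP luminescence, scaled between cell-containing and cell-free wells.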
A general note: A counterscreen serves to expose hits that act by an unwanted route or on another target.

Assay [4] is described as follows: Primary qHTS to identify inhibitors of SARS-CoV-2 cell entry (AID 1645846; calls by dose curve; note: nearly all actives have a fitted effect of over 45% in size). Conditions: activity change, negative = inhibition: at 57.1 µM (top of the series) unless noted. A digest of the protocol:
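Data are normalized to wells receiving SARS-CoV-2-S pseudoparticles and those given bald particles. Entry signal was luciferase luminescence in stable hACE2 Expi293F cells, 48 hr post-infection, after 1 hr compound pretreatment.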

Assay [5] in a line: Primary qHTS for inhibitors of nuclear receptor binding SET domain protein 2 (NSD2) in an RCH-ACV wild type WT cells (2C) (AID 1645877). Note: nearly all actives have a fitted effect of over 70% in size. Note: potency is the fitted concentration of half-maximal effect.
Assay [6] is described as follows: Primary redox qHTS assay for identification of artifact compounds. (AID 1845223).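 Note: 0% = DMSO and 100% = reference compound.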 In outline: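 Redox-cycling detection via DTT (250 uM final) oxidation coupled to Amplex Red (25 uM)/HRP (250 mU/mL) in HBSS. 15 min preincubation plus 30 min after DTT, room temperature. Ex/Em 525/598 nm; 4-parameter Hill fit against DMSO and 10 uM DA3003.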
In another assay the test system is JEG-3. As to the kind of experiment: Primary qHTS to identify gynecologic anti-cancer compounds using libraries of approved drugs and bioactive compounds (AID 1345084). Note: nearly all actives have a fitted effect of over 55% in size. Note: potency is the fitted concentration of half-maximal effect. As to conditions: Gynecologic cancer cell panel viability, ATPlite luminescence, 48 h; series mostly up to 57.5 µM. A digest of the protocol: (§1)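 48 h compound exposure at 37 C, 5% CO2; five-point qHTS. ATPlite luminescence readout of cell ATP.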

In a further assay the test system is SKOV3. The assay is described as above. As to conditions: Gynecologic cancer cell panel viability, ATPlite luminescence, 48 h; series mostly up to 57.5 µM. In outline:
as §1

A short description of assay [7]: P-glycoprotein substrates identified in KB-8-5-11 adenocarcinoma cell line, qHTS therapeutic library screen (AID 1346987). Note: nearly all actives have a fitted effect of over 65% in size. Note: potency is the fitted concentration of half-maximal effect. In outline:
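In this qHTS, P-gp-rich KB-8-5-11 cells received library compounds across a concentration range. Viability was quantified by luminescence after 72 h at 37 degree C.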

The subject of assay [8] is Zika virus NS2B-NS3 protease (unlinked complex). In words: Primary screen GU Rhodamine qHTS for Zika virus inhibitors: Unlinked NS2B-NS3 protease assay (AID 1347159). Note: % is set by controls: 0 for no effect and ±100 for the full control effect; nearly all actives have a fitted effect of over 60% in size. A digest of the protocol: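 Buffer 10 mM Tris-HCl pH 8.0, 0.01% Tween 20. Unlinked protease 25 nM; compound preincubation 15 min, RT, protected from light. Substrate Rhod110, 1.5 microM; ~15% conversion in 15 min.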

Another assay has as its system CAOV3. As to the kind of experiment: Primary qHTS to identify gynecologic anti-cancer compounds using libraries of approved drugs and bioactive compounds (AID 1345084). Note: nearly all actives have a fitted effect of over 55% in size. Note: potency is the fitted concentration of half-maximal effect. Conditions: Gynecologic cancer cell panel viability, ATPlite luminescence, 48 h; series mostly up to 57.5 µM. A digest of the protocol:
as §1

The next assay deals with HeLa. The description is as above. Conditions: Gynecologic cancer cell panel viability, ATPlite luminescence, 48 h; series mostly up to 57.5 µM. A digest of the protocol: as §1
(In ATP-based viability assays light output follows the ATP content of the culture.)

Assay [9] is described as follows: qHTS drug screen for cell cycle checkpoint inhibitors in PARPi-resistant BRCA-mutant ovarian cancer cell lines. (AID 1963452; calls by dose curve). As to conditions: PEO1/OlaR viability, CellTiter-Glo luminescence, 96 h, stronger effect = lower value. A digest of the protocol: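 PEO1, PEO4 and PEO1/OlaR ovarian cancer cells, 600 per well, exposed 96 h at 37C to a dilution series. Viability read by CellTiter-Glo luminescence, normalized to DMSO and empty wells; activity summarized as Z-AUC.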

In a further assay the test system is KB-3-1. In words: Cytotoxic Profiling of Annotated Libraries Using Quantitative High-Throughput Screening (AID 1296008). For max response: % is set by controls: 0 for no effect and ±100 for the full control effect. Note: nearly all actives have a fitted effect of over 60% in size. Note: potency is the fitted concentration of half-maximal effect. Conditions: Five cell lines viability, CellTiter-Glo ATP luminescence, 48-72 h; max response: stronger effect = lower value. In outline: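 Cells exposed to compounds for 48 or 72 hr at 37 degrees Celsius. Viability read as ATP-coupled luminescence with CellTiter-Glo after 10 min at room temperature.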

The nature of assay [10]: P-glycoprotein substrates identified in KB-3-1 adenocarcinoma cell line, qHTS therapeutic library screen (AID 1346986). Note: nearly all actives have a fitted effect of over 60% in size. In outline:
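Viability by CellTiter-Glo after 72 h compound exposure at 37 degree C, 5% CO2. Cytotoxic call: curve class -1.1 to -2.4, maximum response >50%, AC50 < 10 uM, compared across KB-3-1 and P-gp-overexpressing KB-8-5-11.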

Assay [11] has as its target Guanidinoacetate N-methyltransferase (Homo sapiens) (UniProt Q14353). As to the kind of experiment: Confirmatory Screen for Target Class Profiling of Small Molecule Inhibitors of Methyltransferases (AID 1745852). For activity change, negative = inhibition: % is set by controls: 0 for no effect and ±100 for the full control effect. Conditions: activity change, negative = inhibition: at 57.3 µM (top of the series) unless noted.
Assay [12] addresses Nicotinamide N-methyltransferase (Homo sapiens) (UniProt P40261). Described as above. As to conditions: MTase-Glo luminescence, SAH detection, recombinant enzyme; measured here: NNMT max response; stronger effect = lower value.

Each structure is given as a SMILES string. Several values for one entry are separate records, joined by “and”; a condition that tells them apart may be missing. Identical values can stand only once. Inconclusive results are not listed. Activity calls are given as the source filed them. Unless noted, calls come from the whole dose curve; as a rule, active = well fitted curve in the direction sought with a large enough effect; inconclusive = small, poorly fitted or top-dose-only effect, or another doubt; inactive = no such curve, though single readings can be large; an effect the other way counts as inactive or inconclusive.

Cytochrome P450 2D6 (Homo sapiens), sequence (P10635 whole entry, looked up): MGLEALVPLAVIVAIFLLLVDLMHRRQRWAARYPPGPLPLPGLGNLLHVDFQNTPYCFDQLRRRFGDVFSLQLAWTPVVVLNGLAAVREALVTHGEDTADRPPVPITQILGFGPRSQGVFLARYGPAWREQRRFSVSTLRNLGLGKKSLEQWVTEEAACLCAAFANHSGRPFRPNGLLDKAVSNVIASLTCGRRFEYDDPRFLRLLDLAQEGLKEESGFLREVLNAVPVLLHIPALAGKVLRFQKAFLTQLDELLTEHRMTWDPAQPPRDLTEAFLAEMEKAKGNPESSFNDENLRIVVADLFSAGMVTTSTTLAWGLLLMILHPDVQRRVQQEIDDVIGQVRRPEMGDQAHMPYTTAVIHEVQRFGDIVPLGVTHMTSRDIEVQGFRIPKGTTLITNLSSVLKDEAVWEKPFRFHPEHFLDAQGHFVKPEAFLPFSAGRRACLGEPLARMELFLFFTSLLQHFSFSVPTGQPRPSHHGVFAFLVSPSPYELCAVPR
Cytochrome P450 2C9 (Homo sapiens), sequence (P11712 whole entry, looked up): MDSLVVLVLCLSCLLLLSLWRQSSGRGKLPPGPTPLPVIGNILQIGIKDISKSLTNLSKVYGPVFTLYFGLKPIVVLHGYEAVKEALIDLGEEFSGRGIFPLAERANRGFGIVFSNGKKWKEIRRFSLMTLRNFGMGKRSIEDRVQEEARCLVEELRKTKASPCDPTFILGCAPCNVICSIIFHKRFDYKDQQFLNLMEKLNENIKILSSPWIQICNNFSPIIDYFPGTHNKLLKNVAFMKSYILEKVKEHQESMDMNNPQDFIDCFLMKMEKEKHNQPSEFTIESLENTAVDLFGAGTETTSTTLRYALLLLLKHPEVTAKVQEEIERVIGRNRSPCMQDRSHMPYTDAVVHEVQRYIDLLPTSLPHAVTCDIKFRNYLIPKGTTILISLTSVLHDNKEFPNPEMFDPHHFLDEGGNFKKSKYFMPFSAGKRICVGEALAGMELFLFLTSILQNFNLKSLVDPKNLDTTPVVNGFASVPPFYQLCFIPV
Nicotinamide N-methyltransferase (Homo sapiens), sequence (P40261 whole entry, looked up): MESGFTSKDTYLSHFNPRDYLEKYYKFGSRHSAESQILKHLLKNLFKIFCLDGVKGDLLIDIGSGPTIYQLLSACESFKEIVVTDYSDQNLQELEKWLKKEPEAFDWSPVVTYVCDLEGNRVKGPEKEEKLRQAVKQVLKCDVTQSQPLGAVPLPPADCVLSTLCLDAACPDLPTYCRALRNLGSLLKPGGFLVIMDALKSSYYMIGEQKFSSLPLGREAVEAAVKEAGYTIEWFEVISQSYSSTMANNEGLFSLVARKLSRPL

As for `Cc1sc2c(c1C)C(c1ccc(Cl)cc1)=NC(CC(=O)Nc1ccc(O)cc1)c1nnc(C)n1-2` (stereo not drawn), the Potency entry (in assay [1]; in assay [2]; in assay [3]; in assay [6]; in the assay on JEG-3) was “inactive” in each case. Moreover, in [4], the activity change, negative = inhibition was -87.5%. The Potency in [5] was 129 nM (active) and 296 nM (active); with SKOV3 it was 3160 nM (active).

With `C[C@@H]1C[C@@H](O)[C@]2(O)O[C@@H]3C[C@@]4(C=O)C(CC[C@@H]5C4CC[C@]4(C)[C@@H](C6=CC(=O)OC6)CC[C@]54O)C[C@H]3O[C@@H]2O1` (stereo partly drawn), the Potency in [7] is 63.2 nM (active); in assay [5], 79.6 nM (active). For the same compound, the Potency entry (in assay [8]; in [6]; in the assay on JEG-3) was “inactive” in each case.

`COC(=O)C1=COC(C)C2CN3CCC4(C(=O)Nc5ccccc54)C3CC12` (stereo not drawn): the Potency entry (in assay [7]; in [8]; in assay [5]; in [6]; in the assay with CAOV3; with HeLa) was “inactive” throughout. Further, the Potency result in the assay with JEG-3 and in the assay on SKOV3 was “inactive” throughout.

For the compound `CN[C@@H]1C[C@H]2O[C@@](C)([C@@H]1OC)n1c3ccccc3c3c4c(c5c6ccccc6n2c5c31)C(=O)NC4`, the Potency in [7] is 58 nM (active); in assay [5] it was 59 nM (active); in the assay with KB-3-1, 130 nM (active); with HeLa, 282 nM (active); with SKOV3 it was 316 nM (active). Further, the Potency entry in [6] was “inactive”. In addition, the figures for the Z-AUC in [9], in assay [9] (measured here: PEO1 parental Z-AUC) and in [9] (measured here: PEO4 Z-AUC) were -2.43 (inactive), -2.26 and -2.16, respectively.

In the case of `CO[C@H]1[C@@H](O)[C@@H](C)O[C@@H](O[C@@H]2C=C3C(OC(C)=O)CC4(O)C(CC[C@]5(C)[C@@H](C6=CC(=O)OC6)CC[C@]45O)[C@@]3(C)CC2)[C@@H]1O` (stereo partly drawn), the Potency in assay [7] is 193 nM (active); in assay [5], 85.8 nM (active); in the assay on CAOV3, 501 nM (active); with HeLa, 501 nM (active); in the assay on SKOV3 it was 282 nM (active). Also, the Potency entry in [8] is “inactive”.

Turning to `C=C(CO)C(=O)O[C@H]1CC(=C)[C@@H]2C[C@H](O)C(=C)[C@@H]2[C@H]2OC(=O)C(=C)[C@@H]21`, the Potency result (in [10]; in assay [7]; in assay [6]; in the assay on CAOV3; in the assay on HeLa; in the assay on JEG-3) was “inactive” throughout. Besides, the Potency result in the assay with SKOV3 is “inactive”. For the same compound, the Potency in [5] is 2010 nM (active). Also, in assay [11], the activity change, negative = inhibition was -4.37%. For the same compound, the activity in assay [12] was -6.26%. For the same compound, the outcome in the assay on KB-3-1 is “inactive”.

On to `C=C1[C@@H](C)C2[C@H](Cc3ccccc3)NC(=O)[C@@]23C(/C=C/C[C@H](C)C[C@@](C)(O)/C=C/[C@@H]3OC(C)=O)[C@@H]1O` (stereo partly drawn), for which the Potency in assay [7] is 2910 nM (active); in assay [5] it was 205 nM (active). In addition, the Potency entry (in [8]; in assay [6]; in the assay with CAOV3) was “inactive” in each case.

As to `COC1CC(O[C@H]2CC[C@]3(C)C4CC[C@]5(C)[C@@H](C6=CC(=O)OC6)[C@@H](OC(C)=O)C[C@]5(O)C4CC[C@@H]3C2)OC(C)C1O` (stereo partly drawn), the Potency was 563 nM (active) in assay [7]; 448 nM (active) in assay [5]; 1260 nM (active) in the assay on CAOV3; 891 nM (active) in the assay with HeLa; 794 nM (active) with SKOV3. Moreover, in assay [8], the Potency result is “inactive”.

As to `CC(C)[C@H](NC(=O)c1nn(Cc2ccc(F)cc2)c2ccccc12)C(N)=O`, the Potency entry (in [7]; in assay [8]; in assay [5]; in the assay with CAOV3; in the assay on HeLa; with JEG-3) was “inactive” in each case. Besides, in the assay on SKOV3, the Potency result is “inactive”. In addition, the Potency in assay [1] was 16900 nM (active); in [2], 6740 nM (active). In addition, in the assay on KB-3-1, the max response was 0.24% (inactive).
